Assay results published in the supplement of paper PMC12494721.
Counter-ions that a name gives are not always drawn.

What was measured:
Settings in all cases: incubation time: 27 h, anaerobic, 37 °C;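 for the amine columns active = adjusted P below 0.05 in both replicates with a change the same way and a mean fold change under 0.8 or over 1.25; inactive = the rest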
[1] = tested on: Clostridium sporogenes DSM 1664; assay: growth (OD595) fold change vs plate DMSO controls (fold change (ratio)); higher = more growth
Method in brief: (§1)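 The 96-well mGAM cultures had been kept anaerobic for 27 h at 37 °C before being shaken and read at 595 nm. Blank subtraction, compound background correction with 20 µM compound solutions in water, and a calibration factor of 5 turned the readings into OD. Growth is given as the fold change versus the median of plate DMSO controls. Fold changes above 1.5 were set to NA, and the values are means of 2 biological replicates.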

[2] = tested on: Escherichia coli IAI1; assay: as above
Method in brief: as §1

[3] = tested on: Klebsiella aerogenes DSM 30053; assay: as above
Method in brief: as §1

[4] = tested on: Ruminococcus gnavus DSM 108212; assay: as above
Method in brief: as §1

[5] = tested on: Klebsiella aerogenes DSM 30053; assay: fold change of Histamine concentration vs plate DMSO controls (fold change (ratio)); higher = more amine produced, active = hit call of the paper (significant change in both replicates, either direction)
Method in brief: (§2)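 Using LC–triple-quadrupole MS with dynamic MRM, amines were quantified against external calibration curves and corrected for drift within each batch. Samples were whole anaerobic mGAM cultures of four gut strains, grown 27 h at 37 °C from OD 0.1 before 1:1 dilution, extracted with cold acetonitrile/methanol containing 0.1% formic acid and centrifuged. Compounds were present at 20 µM final (sweeteners at 50 µM final). The numbers are fold changes versus plate DMSO controls, each the mean of 2 biological replicates.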

[6] = tested on: Clostridium sporogenes DSM 1664; assay: fold change of Tryptamine concentration vs plate DMSO controls (fold change (ratio)); higher = more amine produced, active = hit call of the paper (significant change in both replicates, either direction)
Method in brief: as §2

[7] = tested on: Ruminococcus gnavus DSM 108212; assay: as above
Method in brief: as §2

[8] = tested on: Escherichia coli IAI1; assay: fold change of Putrescine concentration vs plate DMSO controls (fold change (ratio)); higher = more amine produced, active = hit call of the paper (significant change in both replicates, either direction)
Method in brief: as §2

[9] = tested on: Klebsiella aerogenes DSM 30053; assay: as above
Method in brief: as §2

[10] = tested on: Escherichia coli IAI1; assay: fold change of Cadaverine concentration vs plate DMSO controls (fold change (ratio)); higher = more amine produced, active = hit call of the paper (significant change in both replicates, either direction)
Method in brief: as §2

[11] = tested on: Klebsiella aerogenes DSM 30053; assay: as above
Method in brief: as §2

[12] = tested on: Ruminococcus gnavus DSM 108212; assay: fold change of 2-Phenylethylamine concentration vs plate DMSO controls (fold change (ratio)); higher = more amine produced, active = hit call of the paper (significant change in both replicates, either direction)
Method in brief: as §2

Row | SMILES | growth [1] | growth [2] | growth [3] | growth [4] | fold change of Histamine concentration [5] | fold change of Tryptamine concentration [6] | fold change of Tryptamine concentration [7] | fold change of Putrescine concentration [8] | fold change of Putrescine concentration [9] | fold change of Cadaverine concentration [10] | fold change of Cadaverine concentration [11] | fold change of 2-Phenylethylamine concentration [12]
1 | CCCCOC(=O)c1ccccc1Nc1cccc(C(F)(F)F)c1 [Ufenamate] (20 µM) | 0.986 | 1.07 | 1.07 | 0.991 | 0.944 (inactive) | 1.03 (inactive) | 1.11 (inactive) | 1.06 (inactive) | 0.979 (inactive) | 1.03 (inactive) | 1.02 (inactive) | 1.14 (inactive)
2 | CN1c2cc(O)c(N=NC(N)=O)cc2CC1S(=O)(=O)O (stereo not drawn) [Carbazochrome sodium sulfonate] (20 µM) | 1.05 | 1.01 | 1.04 | 0.901 | 1.06 (inactive) | 0.976 (inactive) | 1.08 (inactive) | 1.01 (inactive) | 0.905 (inactive) | 0.975 (inactive) | 1.2 (inactive) | 1.21 (inactive)
3 | CC(=O)N[C@@H](CS)C(=O)O [Acetylcysteine] (20 µM) | 0.935 | 1.07 | 0.967 | 0.985 | 1.14 (inactive) | 1.07 (inactive) | 0.993 (inactive) | 1.03 (inactive) | 1.02 (inactive) | 1.02 (inactive) | 0.987 (inactive) | 1 (inactive)
4 | CC[C@H](C)[C@H](N)C1=N[C@H](C(=O)N[C@@H](CC(C)C)C(=O)N[C@H](CCC(=O)O)C(=O)N[C@H](C(=O)N[C@H]2CCCCNC(=O)[C@H](CC(N)=O)NC(=O)[C@@H](CC(=O)O)NC(=O)[C@H](Cc3cnc[nH]3)NC(=O)[C@@H](Cc3ccccc3)NC(=O)[C@H]([C@@H](C)CC)NC(=O)[C@@H](CCCN)NC2=O)[C@@H](C)CC)CS1 [Bacitracin] (20 µM) | 1 | 1.05 | 1.02 | 0.0384 | 0.999 (inactive) | 1.02 (inactive) | 0.0521 (active) | 1.18 (inactive) | 1.01 (inactive) | 1.01 (inactive) | 1 (inactive) | 0.0535 (active)
5 | CN1CCN(C(c2ccccc2)c2ccccc2)CC1 [Cyclizine hydrochloride] (20 µM) | 0.981 | 0.984 | 0.972 | 1.16 | 1.07 (inactive) | 0.968 (inactive) | 0.996 (inactive) | 1 (inactive) | 1 (inactive) | 1.02 (inactive) | 0.987 (inactive) | 1.03 (inactive)
6 | COCCc1ccc(OCC(O)CNC(C)C)cc1 (stereo not drawn) [Metoprolol-(+)-tartrate salt] (20 µM) | 1.01 | 1.03 | 1.03 | 1.05 | 0.856 (inactive) | 1.02 (inactive) | 1.03 (inactive) | 0.998 (inactive) | 0.955 (inactive) | 1.02 (inactive) | 1 (inactive) | 0.995 (inactive)
7 | CCCc1nc(C)c2c(=O)nc(-c3cc(S(=O)(=O)N4CCN(CC)CC4)ccc3OCC)[nH]n12 [Vardenafil] (20 µM) | 1.15 | 0.975 | 1.01 | 1.27 | 1.03 (inactive) | 0.992 (inactive) | 1.05 (inactive) | 1.01 (inactive) | 1.01 (inactive) | 1.02 (inactive) | 1.01 (inactive) | 1.07 (inactive)
8 | COc1ccccc1OCC(O)CN1CCN(CC(=O)Nc2c(C)cccc2C)CC1 (stereo not drawn) [Ranolazine] (20 µM) | 1.13 | 1.01 | 1.13 | 0.994 | 0.957 (inactive) | 1.03 (inactive) | 1.03 (inactive) | 0.997 (inactive) | 1.01 (inactive) | 1.01 (inactive) | 1.01 (inactive) | 1.06 (inactive)
9 | CN(C)CCC=C1c2ccccc2COc2ccccc21 [Doxepin hydrochloride] (20 µM) | 1.04 | 0.995 | 0.978 | 0.833 | 0.999 (inactive) | 0.959 (inactive) | 0.977 (inactive) | 1.03 (inactive) | 1 (inactive) | 0.919 (inactive) | 1 (inactive) | 0.921 (inactive)
10 | CC(C)OC(=O)CCC/C=C\C[C@@H]1[C@@H](CC[C@@H](O)CCc2ccccc2)[C@H](O)C[C@@H]1O [Latanoprost] (20 µM) | 0.975 | 1 | 0.984 | 1.44 | 1.11 (inactive) | 0.828 (inactive) | 0.542 (active) | 0.928 (inactive) | 1.04 (inactive) | 0.939 (inactive) | 1 (inactive) | 0.649 (inactive)
11 | NS(=O)(=O)c1cc(C2(O)NC(=O)c3ccccc32)ccc1Cl (stereo not drawn) [Chlorthalidone] (20 µM) | 0.955 | 0.977 | 1 | 1.17 | 1.09 (inactive) | 1 (inactive) | 1.03 (inactive) | 0.992 (inactive) | 1.03 (inactive) | 0.973 (inactive) | 0.983 (inactive) | 1.04 (inactive)
12 | CN(C)C(=O)COC(=O)Cc1ccc(OC(=O)c2ccc(NC(=N)N)cc2)cc1 [Camostat mesylate] (20 µM) | 1.07 | 1.01 | 1.04 | 0.958 | 0.897 (inactive) | 1.01 (inactive) | 0.982 (inactive) | 1.02 (inactive) | 1.02 (inactive) | 1.02 (inactive) | 1.02 (inactive) | 0.999 (inactive)
13 | COc1ccc(CNc2nc(N3CCC[C@H]3CO)ncc2C(=O)NCc2ncccn2)cc1Cl [Avanafil] (20 µM) | 0.96 | 0.981 | 0.99 | 0.992 | 1.01 (inactive) | 0.958 (inactive) | 1.01 (inactive) | 1.04 (inactive) | 1 (inactive) | 1.02 (inactive) | 0.991 (inactive) | 1.01 (inactive)
14 | CCOC(=O)C1=C(C)NC(C)=C(C(=O)OCC)C1c1ccccc1/C=C/C(=O)OC(C)(C)C [Lacidipine] (20 µM) | 1.03 | 0.928 | 0.929 | 1.12 | 1.13 (inactive) | 0.849 (inactive) | 0.944 (inactive) | 0.962 (inactive) | 1.03 (inactive) | 1.01 (inactive) | 0.979 (inactive) | 0.955 (inactive)
15 | CCCCC(C)(O)C/C=C/[C@H]1[C@H](O)CC(=O)[C@@H]1CCCCCCC(=O)OC (mixture of isomers) [Misoprostol] (20 µM) | 1.14 | 0.994 | 1.03 | 1.19 | 1.04 (inactive) | 0.979 (inactive) | 0.987 (inactive) | 0.988 (inactive) | 1.02 (inactive) | 0.994 (inactive) | 0.995 (inactive) | 0.945 (inactive)
16 | OC[C@H]1O[C@H](O[C@H]2[C@H](O)[C@@H](O)[C@H](O)O[C@@H]2CO)[C@H](O)[C@@H](O)[C@@H]1O [Maltose] (50 µM) | 1 | 1.03 | 1.03 | 1 | 0.966 (inactive) | 0.991 (inactive) | 0.984 (inactive) | 1.02 (inactive) | 0.996 (inactive) | 1.06 (inactive) | 0.999 (inactive) | 1.01 (inactive)
17 | CN1CCN(CCCN2c3ccccc3Sc3ccc(C(F)(F)F)cc32)CC1 [Trifluoperazine dihydrochloride] (20 µM) | 1.25 | 1.08 | 1.05 | 0.968 | 0.886 (inactive) | 1.06 (inactive) | 0.93 (inactive) | 1.04 (inactive) | 0.955 (inactive) | 1.05 (inactive) | 1.03 (inactive) | 0.964 (inactive)
18 | CN(C)[C@@H]1C(=O)C(C(=O)NCNCCCC[C@H](N)C(=O)O)=C(O)[C@@]2(O)C(=O)C3=C(O)c4c(O)cccc4[C@@](C)(O)[C@H]3C[C@@H]12 [Lymecycline] (20 µM) | 0.746 | 1.23 | 0.995 | 0.941 | 1.05 (inactive) | 0.933 (inactive) | 0.996 (inactive) | 1.2 (inactive) | 1.03 (inactive) | 1.11 (inactive) | 0.999 (inactive) | 1.02 (inactive)
19 | CCC(=O)OCC(=O)[C@@]1(OC(=O)CC)[C@H](C)C[C@H]2[C@H]3[C@H]([C@@H](O)C[C@@]21C)[C@@]1(C)C=CC(=O)C=C1C[C@H]3Cl [Alclometasone dipropionate] (20 µM) | 1.15 | 1.07 | 1.01 | 0.881 | 1.04 (inactive) | 1 (inactive) | 0.947 (inactive) | 1.03 (inactive) | 1.02 (inactive) | 0.986 (inactive) | 0.997 (inactive) | 0.97 (inactive)
20 | CC(=O)c1ccc2c(c1)N(CCCN1CCC(CCO)CC1)c1ccccc1S2 [Piperacetazine] (20 µM) | 0.454 | 0.148 | 0.138 | 0 | 0.95 (inactive) | 1.32 (inactive) | 1.17 (inactive) | 0.95 (inactive) | 0.978 (inactive) | 0.846 (inactive) | 0.993 (inactive) | 1.29 (inactive)
21 | OC[C@H]1O[C@@H](O[C@H]2[C@H](O)[C@@H](O)[C@H](O)O[C@@H]2CO)[C@H](O)[C@@H](O)[C@H]1O [Lactose] (50 µM) | 0.993 | 1.02 | 1.05 | 1.07 | 1.01 (inactive) | 0.96 (inactive) | 0.989 (inactive) | 1.03 (inactive) | 1.01 (inactive) | 0.984 (inactive) | 1.02 (inactive) | 0.976 (inactive)
22 | Clc1ccc(COC(Cn2ccnc2)c2ccc(Cl)cc2Cl)c(Cl)c1 (stereo not drawn) [Miconazole] (20 µM) | 1.25 | 1.18 | 1.01 | 0.232 | 0.926 (inactive) | 0.725 (active) | 0.257 (active) | 1.2 (inactive) | 0.99 (inactive) | 0.974 (inactive) | 1.01 (inactive) | 0.277 (active)
23 | CC(C)NCC(O)c1cc(O)cc(O)c1 (stereo not drawn) [Metaproterenol sulfate] (20 µM) | 0.982 | 1.03 | 1.02 | 1.17 | 0.981 (inactive) | 1.03 (inactive) | 0.957 (inactive) | 1.03 (inactive) | 0.979 (inactive) | 0.974 (inactive) | 0.992 (inactive) | 0.938 (inactive)
24 | CC(=O)N(O)CCCCCNC(=O)CCC(=O)N(O)CCCCCNC(=O)CCC(=O)N(O)CCCCCN [Deferoxamine mesylate] (20 µM) | 0.934 | 0.997 | 0.996 | 1.06 | 0.926 (inactive) | 1.04 (inactive) | 1.18 (inactive) | 0.952 (inactive) | 0.951 (inactive) | 0.996 (inactive) | 1.03 (inactive) | 1.29 (inactive)
